In the library only some 2.5% were active in any assay of this set; here they are far more common.
Cruzain noTriton = cruzain (T. cruzi) inhibition without detergent; P25779; purified cruzain, Z-FR-AMC fluorescence, no detergent; Potency, µM, inactives show max response, negative = inhibition, most hits filed as inhibitors; actives 2.3% (n = 200,000); AID 1476;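 also: plate controls were enzyme without inhibitor for no effect and buffer without enzyme for full effect; nearly all actives have a fitted effect of over 40% in size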
Target sequence (P25779 123-467 limits assumed): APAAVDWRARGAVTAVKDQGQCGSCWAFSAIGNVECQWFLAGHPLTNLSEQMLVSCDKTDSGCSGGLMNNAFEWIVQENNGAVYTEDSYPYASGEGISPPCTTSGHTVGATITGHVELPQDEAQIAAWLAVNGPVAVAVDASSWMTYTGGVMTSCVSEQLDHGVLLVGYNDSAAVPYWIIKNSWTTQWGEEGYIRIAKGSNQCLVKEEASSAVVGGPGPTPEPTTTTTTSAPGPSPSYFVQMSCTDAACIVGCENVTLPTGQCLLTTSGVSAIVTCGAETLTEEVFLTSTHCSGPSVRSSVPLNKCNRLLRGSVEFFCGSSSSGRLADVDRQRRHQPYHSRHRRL
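Purified cruzain at 1.5 nM, pre-incubated 15 min with compound at room temperature in 100 mM sodium acetate pH 5.5, 5 mM DTT, 0.00005% Triton X-100. Reaction started with 2 uM Z-FR-AMC; AMC fluorescence increase over 60 s gives rate.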
Cruzain inh Det = blocks cruzain activity in presence of Triton detergent; purified cruzain, Z-FR-AMC fluorescence, 0.01% Triton; actives 0.43% (n = 200,000); P25779; Potency, µM, for inactives: max response, negative = inhibition, most hits filed as inhibitors; AID 1478;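 also: plate controls were neutral wells for no effect and buffer without enzyme for full effect; nearly all actives have a fitted effect of over 40% in size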
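Cruzain (1.5 nM) preincubated 15 min at RT with compound in 100 mM sodium acetate pH 5.5, 5 mM DTT, 0.01% Triton X-100. Reaction started with 2 uM Z-FR-AMC; AMC fluorescence (ex 360/em 450 nm) change over 60 s gave rate.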
* hit, by the source's call; ? = inconclusive; ! = not confirmed by another sample. Calls follow the shape of the dose curve; as a rule, active = well fitted curve in the direction sought with a large enough effect; inconclusive = small, poorly fitted or top-dose-only effect, or another doubt; inactive = no such curve, though single readings can be large; an effect the other way counts as inactive or inconclusive. Potency is read from the fitted curve at half-maximal effect.

SMILES | Cruzain noTriton | Cruzain inh Det
O=C(CNC(=O)c1ccccc1)NCCc1nc2ccccc2[nH]1 | -17% | -6%
CCOC(=O)c1cc(-c2ccccc2)n(CC(=O)Nc2cccc(OC)c2)c1C | 15% | -2%
CC(C)n1cc(/C=N\NC(=O)c2cc3c(ccc4ccccc43)o2)c2ccccc21 | 5µM* | -19%
Cc1ccc(CNC(=O)CN2C(=O)COc3ccccc32)cc1 | 0% | 1%
COc1ncc2nc(CCc3ccccc3)c(=O)n(C3CC3)c2n1 | 3% | -5%
COc1ccc(NC(=O)CC2Oc3ccc(C)cc3NC2=O)cc1Cl (centres undefined) | -8% | 2%
Cc1cccc(C)c1NC(=O)COC(=O)c1ccc(N2CCCC2)c([N+](=O)[O-])c1 | 10µM* | -2%
CCOC(=O)c1c(NC(=S)Nc2ccccc2)sc2c1CCCCC2 | -15% | -5%
Cc1c(Cl)ccc2sc(N3CCN(C(=O)CS(=O)(=O)c4ccccc4)CC3)nc12 | 24% | 3%
Cc1ccccc1Nc1nnc(SCC(=O)NC(=O)Nc2ccc3c(c2)OCCO3)s1 | ? | -4%
CCOc1ccc(N2C(=O)C3C(c4ccccc4)=NN(c4ccccc4)C3C2=O)cc1 (centres undefined) | 20µM* | -20%
c1ccc([C@@H]2CN3CCSC3=N2)cc1 | -11% | -4%
O=C(CC1Sc2ccccc2NC1=O)OCC(=O)N1CCc2ccccc21 (centres undefined) | ? | -7%
N#Cc1c(Sc2ncc(C(F)(F)F)cc2Cl)nsc1C/C=N\OCc1ccccc1Br | 7.9µM* | -15%
O=C1CC(c2ccccc2Cl)Cc2c1cnn2-c1nc2ccccc2s1 (centres undefined) | 13µM* | -4%
COc1ccc(C(=O)/C=C/c2cn(CC(O)CN3CCc4ccccc43)c3ccccc23)cc1 (centres undefined) | 6.3µM* | -3%
O=C(c1ccc(COc2c(F)c(F)c(F)c(F)c2F)o1)N1CCN(Cc2ccc3c(c2)OCO3)CC1 | ? | 28µM*
COc1ccc(OC)c(NC(=O)c2ccc3c(=O)n(CCc4ccccc4)c(=S)[nH]c3c2)c1 | 10µM* | 1%
CCCCCNC(=O)C(C#N)c1nc2ccccc2nc1N1CCCC1 (centres undefined) | 13µM* | -2%
CC(=O)[O-].CC(=O)[O-].O.O.O.[Pb+2] | 20% | 3%
COc1cc(NS(=O)(=O)c2ccc(Nc3nc(-c4cccc([N+](=O)[O-])c4)cs3)cc2)nc(OC)n1 | 32µM* | -9%
O=c1c(O)c(-c2ccc(O)c(O)c2)oc2cc(O)cc(O)c12 | 20µM*! | ?
Cn1c(SCC(=O)Nc2sc3c(c2C#N)CCC3)nnc1C1COc2ccccc2O1 (centres undefined) | -16% | 3%
O=C(Nc1ccccc1)O/N=C/c1ccccc1Cl | 8% | 5%
O=C(Nc1ccc(N2CCCCC2)cc1)c1ccc(F)cc1 | 25µM* | 4%
SMILES | Cruzain noTriton | Cruzain inh Det
Fc1ccc(C2CC(c3ccco3)=NN2c2ccccc2)cc1 (centres undefined) | ? | -3%
CN(C)c1ncc2nc(-c3ccccc3)c(=O)n(CCC#N)c2n1 | 10% | 4%
CCCc1nn2c(=O)cc(COc3ccc(/C=C(\C#N)C(=O)Nc4ccccc4)cc3)nc2s1 | 7% | 0%
Cc1ccc(S(=O)(=O)NCC(c2ccc(N(C)C)cc2)N2CCc3ccccc32)cc1 (centres undefined) | -4% | -4%
C[C@H]1[C@H](C)CC[C@]2(C(=O)O)CC[C@]3(C)C(=CC[C@H]4[C@]3(C)C[C@@H](O)C3[C@](C)(CO)[C@H](O)[C@@H](O)C[C@]34C)[C@H]12 (some centres undefined) | ? | -3%
CCCCNC(=O)c1cc2n(n1)C(C(F)(F)F)CC(c1ccccc1)N2 (centres undefined) | ? | -2%
c1ccc(CNc2oc(-c3ccccc3)nc2-c2ccccc2)cc1 | -10% | -1%
O=C(O)c1ccc(Cl)cc1Cl | -3% | 1%
COC(=O)N1CCC2(CC1)CCN(c1cccc(-c3ccccc3)c1)CC2 | ? | 0%
CC(=O)Nc1nc2ccccc2n1CCOc1ccccc1 | -7% | 0%
COc1ccc(-c2nnc(SCC(=O)Nc3ccc(F)cc3)s2)cc1 | -13% | -2%
c1ccc(-c2cc(-c3nnc4n3N=C(c3ccc5ccccc5c3)CS4)[nH]n2)cc1 | 25µM* | -3%
Cc1ccc(-c2nnc(SCC(=O)NC3CCCC3)nc2-c2ccc(C)cc2)cc1 | 13µM* | ?
Cc1nc(Nc2ccc(Cl)cc2Cl)sc1C(=O)Nc1ccccc1 | -8% | -5%
CCC(=O)N1CCc2cc(Br)cc(S(=O)(=O)CCC(=O)Nc3ccc(Cl)cc3)c21 | 1% | -3%
N#C[C@H](C(=O)O)C(c1c(Cl)cccc1Cl)[C@H](C#N)C(=O)O | 1% | 2%
COc1ccc(NC(=O)COC(=O)CNC(=O)c2cc(OC)c(OC)c(OC)c2)cc1 | -10% | -6%
CCOC(=O)c1[nH]c2c(c1Cc1ccccc1)C(=O)CC(c1ccc(C(C)(C)C)cc1)C2 (centres undefined) | 10µM* | -4%
C[C@@H](NC(=O)/C(C#N)=C/c1ccc(O)c(O)c1)c1ccccc1 | 7% | -5%
COc1ccc2c(c1)Cc1sc(NC(=O)c3ccc(Cl)cc3)nc1-2 | 3.2µM* | -7%
CCCN1CCN(c2ncnc3sc(C(=O)Nc4ccc(C(C)C)cc4)c(C)c23)CC1 | 26% | -3%
